This is an account of results in PubChem BioAssay (NCI).

This is part of a sample that, as a whole, favours compounds with a hit. Of some 83,000 tested, about 20% had one in any assay.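 Interpretation: 100, growth as untreated; towards 0, rising growth inhibition; 0, no net growth; 0 to -100, cell death. Compounds scoring below 10 were considered active.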 A number with no mark means an inactive call. The source made the active and inactive calls.

Holding throughout (assay): NCI-60 one-dose screen, 48 h (100 = growth as untreated, 0 = no growth, -100 = all killed)
What all share (conditions): 10 µM unless noted

In assay [1] the test system is RPMI-8226 leukemia.
Assay [2] concerns OVCAR-4 ovarian.
The subject of assay [3] is SK-OV-3 ovarian.
For assay [4], the system named is IGROV1 ovarian.
Assay [5] has as its system OVCAR-3 ovarian.
In assay [6] the test system is HS 578T breast.
Assay [7] has as its system NCI/ADR-RES ovarian.
Assay [8] concerns T-47D breast.
The test system of assay [9] is OVCAR-5 ovarian.
Assay [10] has as its system OVCAR-8 ovarian.

Regarding `O=C(CCc1nnc2sc(-c3ccc(Cl)cc3Cl)nn12)c1nc2ncccc2[nH]1`, the growth in assay [1] was -2.08% (active); in [2], -37.7% (active); in [3], 36.1%; in assay [4] it was -14.8% (active); in assay [5] it was -68.7% (active); in [6] it was 0.818% (active). Also, the growth in assay [7] is -3.89% (active); in assay [8] it was -26.3% (active).

In the case of `O=C(/C=C/c1ccc(Cl)cc1)c1ccc(Nc2nc(NCCO)nc(Nc3ccc(Cl)cc3)n2)cc1`, the growth in assay [1] was -3.49% (active); in assay [9], 94.3%; in [2], 52.8%; in assay [4], 80.1%; in assay [6], 77.2%; in assay [7], 84.6%. The growth in [8] was 36.1%.

As for `Cc1ccc(S(=O)(=O)c2c(COC(=O)c3cccc(C)c3)c(-c3ccccc3)nn2C)cc1`, the growth in [10] is 88.5%; in assay [9] it was 115%; in assay [2], -59% (active); in [3], 104%; in [4], 80.9%; in assay [6] it was 99.9%. Further, the growth in assay [7] was 106%; in assay [8], -64.3% (active).

Regarding `O=Nc1c(O)ccc2ccccc12.O=Nc1c(O)ccc2ccccc12.O=Nc1c([O-])ccc2ccccc12.[Fe+3]`, the growth was 98.4% in assay [10]; 109% in assay [9]; 104% in assay [2]; 112% in assay [3]; 91.1% in assay [4]; 102% in [5]. Moreover, the results for the growth in assay [6], in [7] and in [8] were 113%, 104% and 104%, respectively.

For the compound `O=c1oc2ccc(Br)cc2c(=O)n1-c1ccc(F)cc1F`, the growth in assay [10] was 11%; in [9], 20.1%; in assay [2] it was 15%; in [3] it was -10.9% (active); in assay [4], 19.3%; in [5], 4.73% (active). In addition, the growth in assay [6] was 5.31% (active); in assay [7] it was 5.44% (active); in assay [8], -9.1% (active).

With `CCCCOCc1cc(CN2CCN(C)CC2)c(O)c2ncccc12`, the growth is 27.1% in assay [10]; 73% in assay [9]; 31.1% in [2]; 42.5% in assay [3]; 80.8% in assay [4]; 23.9% in assay [5]. The growth in assay [6] is 79.3%; in assay [7], 5.45% (active); in assay [8] it was 67.3%.

As for `O=C(CSc1ncccc1C(=O)O)Nc1ccc(Oc2ccccc2)cc1`, the growth in assay [10] is 103%; in assay [9], 108%; in assay [2], 89.4%; in [3], 100%; in [4], 104%; in assay [5], 109%. Besides, the growth was 92% in assay [6], 100% in [7] and 103% in assay [8].

For `CCN1CCN(C(=S)SCC(=O)Nc2nc3ccc(C)cc3s2)CC1`, the growth in [10] was 91.9%; in [9], 95.3%; in assay [2] it was 86.2%; in assay [3] it was 102%; in [5], 106%; in assay [6] it was 112%. In addition, the growth is 103% in assay [7] and 87.8% in assay [8].

For the compound `CCOC(=O)c1sc(-c2ccc(OS(=O)(=O)c3cccs3)c(C=O)c2)nc1C`, the growth in assay [10] is -5.05% (active); in [9] it was 33.1%; in [2], 4.5% (active); in assay [3], 123%; in assay [4], -36.2% (active); in assay [5], -9.03% (active). The growth was 11.2% in [6], -2.63% (active) in assay [7] and 19.1% in [8].

With `CCOc1cccc(/C=N/NC(=O)C(=O)Nc2cccc(C(F)(F)F)c2)c1O`, the growth in [10] was 25.6%; in assay [9] it was 47.4%; in assay [2], 31%; in assay [3] it was 49.2%; in assay [4], 25.3%; in [5], 29.3%. Besides, the growth in assay [6] is 69.3%; in assay [7] it was 9.74% (active); in [8], 30.9%.

Turning to `COc1c2ccoc2c(/C=C/C=O)c2oc(-c3ccccc3)cc(=O)c12`, the growth in assay [10] is 26.1%; in [9], 106%; in assay [2] it was 57.8%; in assay [3], 96.3%; in assay [4] it was 80.5%; in assay [5] it was 57.7%. Moreover, the growth in [6] was 74.8%; in assay [7], 32.4%; in [8], 47%.

In the case of `CCOC(=O)c1c2c(c(C)n1Cc1ccc(OC)cc1)-c1oncc1CC2`, the growth is 88.3% in assay [10]; 81.7% in assay [9]; 89.6% in assay [2]; 105% in assay [3]; 80.8% in assay [4]; 98.5% in assay [5]. The growth in [6] is 69.7%; in assay [7], 85.8%; in [8] it was 90.5%.

In the case of `NS(=O)(=O)c1ccc(CCN=C=S)cc1`, the growth was 30.1% in assay [10]; 85.5% in [9]; 42.8% in [2]; 122% in assay [3]; 25.6% in assay [4]; -18.6% (active) in assay [5]. In addition, the results for the growth in [6] and in assay [7] were 39.7% and 83.6%, respectively.

As to `S=C1CCCC(=S)N1`, the growth in assay [10] was 105%; in assay [9], 100%; in assay [2], 104%; in assay [3], 91.6%; in assay [4], 107%; in assay [5] it was 112%. Moreover, the growth in [6] is 99.8%; in assay [7], 99.5%.

As for `COc1cc(C2CC(c3ccc(Nc4nc(NCCO)nc(N5CCOCC5)n4)cc3)=NN2c2cc(Cl)cc(Cl)c2)cc(OC)c1OC` (configuration not stated), the growth in assay [1] is 33.4%; in [9], 74.4%; in assay [2], 57.2%; in [4], 55%; in assay [5] it was 56.9%; in [6], 22.6%. For the same compound, the growth in assay [7] was 48.8%; in [8] it was 41.4%.
